# Results published in PubChem BioAssay (Tox21).
# Inconclusive results are not listed. Entries that show only a call come without a potency. Activity calls are given as the source filed them. The call rests on the fitted dose curve.
# Experiment: qHTS assay for small molecule agonists of the antioxidant response element (ARE) signaling pathway - cell viability counter screen (AID 743203); further: nearly all actives have a fitted effect of over 55% in size
# Conditions: ARE-bla HepG2 viability, CellTiter-Glo luminescence, 16 h; series mostly up to 73.3 µM
# How it was run: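 Seeded at 2,000 cells/well, ARE-bla HepG2 cells were incubated 5 hrs before compound addition. After 16 hrs of treatment at 37C with 5% CO2, CellTiter-Glo reagent was added and luminescence read 30 min later.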
# Potency means the concentration at half of the fitted maximal effect.
row,Compound,Potency
1,O=C(NC(=O)c1ccccc1Cl)Nc1ccc(OC(F)(F)F)cc1,inactive
2,C[N+]1(C)[C@@H]2CC[C@H]1CC(OC(=O)C(CO)c1ccccc1)C2 (stereo not given in full),inactive
3,CN1CCc2cc(Cl)c(O)cc2[C@H]2c3ccccc3CC[C@@H]21,inactive
4,O.O.O.O=C([O-])[C@H]([O-])[C@@H]([O-])C(=O)[O-].O=C([O-])[C@H]([O-])[C@@H]([O-])C(=O)[O-].[K+].[K+].[Sb+3].[Sb+3],inactive
5,C=CCBr,inactive
6,C=CC(=C)C,inactive
7,CCC1COC(Cn2cncn2)(c2ccc(Cl)cc2Cl)O1 (stereo not given),inactive
8,CC(C)=CCN1CC[C@@]2(C)c3cc(O)ccc3C[C@@H]1[C@@H]2C,inactive
9,CCOP(=O)(Sc1ccccc1)Sc1ccccc1,inactive
10,CCC[CH2][Sn]([CH2]CCC)([CH2]CCC)[O][Sn]([CH2]CCC)([CH2]CCC)[CH2]CCC,0.238 µM (active)
11,COCCC#N,inactive
12,CCN(CC)CCN1C(=O)CN=C(c2ccccc2F)c2cc(Cl)ccc21,inactive
13,C=CCOC(=O)c1ccccc1N,inactive
14,Oc1ccc([C@H]2CNCc3c2ccc(O)c3O)cc1O,inactive
15,N#Cc1c[nH]cc1-c1cccc2c1OC(F)(F)O2,inactive
16,O=[N+]([O-])c1ccccc1-c1ccccc1,inactive
17,Nc1nc(N)nc(Cl)n1,inactive
18,Oc1ccc2[nH]cc(CCCCN3CC=C(c4ccccc4)CC3)c2c1,inactive
19,Nc1ccc(N=Nc2ccccc2)cc1,inactive
20,CCCCN(CCCC)C(=S)[S-].CCCCN(CCCC)C(=S)[S-].[Ni+2],inactive
